High-throughput results deposited in PubChem by National Center for Advancing Translational Sciences (NCATS).
SMN2 splice enh: increases expression of the SMN2 splice variant. HEK293 SMN2-luciferase splicing reporter, luminescence, 30-36 h. Potency, µM (top dose mostly 46.1 µM), for inactives: at the highest dose activity change, positive = activation, hits mostly activators. 2.8% of 210,000 active. AID 1458; note: % of control where 0% means no effect; nearly all actives have a fitted effect of over 55% in size
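qHTS luciferase splicing reporter: luminescence rises when SMN2 exon 7 is included in transfected HEK293 cells. Compound exposure lasted 30-36 h at 37C, with 4.5 mM final sodium butyrate as control, followed by a ONE-Glo read.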
FLuc modulator: inhibits or activates purified firefly luciferase, miR-21 counter-screen | Potency, µM (highest dose often 57.5 µM), without a hit: top-dose activity change, negative = inhibition, usual class: inhibitors | purified FLuc, Km substrates, luminescence inhibition | 6.9% of 360,000 active | AID 588342 | P08659;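 note: plate controls were vehicle for no effect and reference inhibitor for full effect; nearly all actives have a fitted effect of over 55% in size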
Target sequence (P08659 whole entry, looked up): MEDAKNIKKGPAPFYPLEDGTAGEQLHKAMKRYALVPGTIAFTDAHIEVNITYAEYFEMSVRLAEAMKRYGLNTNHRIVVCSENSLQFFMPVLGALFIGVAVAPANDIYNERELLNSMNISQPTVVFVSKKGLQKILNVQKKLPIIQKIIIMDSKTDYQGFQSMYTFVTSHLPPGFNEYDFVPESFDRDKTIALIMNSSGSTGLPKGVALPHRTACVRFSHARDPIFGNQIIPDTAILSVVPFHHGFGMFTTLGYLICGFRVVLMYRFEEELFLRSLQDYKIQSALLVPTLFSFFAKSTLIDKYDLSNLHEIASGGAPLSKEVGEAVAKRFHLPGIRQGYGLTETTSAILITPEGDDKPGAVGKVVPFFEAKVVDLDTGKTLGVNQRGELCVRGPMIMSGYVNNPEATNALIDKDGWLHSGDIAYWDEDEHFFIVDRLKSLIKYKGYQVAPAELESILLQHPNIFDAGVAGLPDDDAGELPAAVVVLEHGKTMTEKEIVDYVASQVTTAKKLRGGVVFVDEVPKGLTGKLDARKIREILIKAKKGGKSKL
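Purified P. pyralis luciferase, 10 nM final, with Km-level 10 uM D-luciferin and 10 uM ATP in 50 mM Tris acetate pH 7.5, 10 mM Mg acetate, 0.01% Tween-20, 0.05% BSA; 6-point qHTS titration about 60 µM downward; luminescence read.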
NPC1 promoter act: activates the NPC1 promoter; Potency, µM (top dose mostly 9.22 µM), for the others: top-dose activation, most hits filed as activators; Huh7 NPC1 promoter luciferase reporter, 24 h; 2.4% of 320,000 active; note: % of control where 0% means no effect; nearly all actives have a fitted effect of over 60% in size
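Luminescence read-out of NPC1 promoter-driven luciferase in stably transfected Huh7 cells; compounds delivered in DMSO and left 24 h at 37C, 5% CO2, qHTS titration format.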
ELG1 genotoxic: inducers of genotoxicity in HEK293T ELG1-luciferase cells | HEK293T ELG1-luciferase reporter, luminescence, 16 h | Potency, µM (titrated, usually from 46 µM), for inactives: top-dose activity change, positive = activation, usual class: activators | 1.3% of 330,000 active; note: % of control where 0% means no effect; nearly all actives have a fitted effect of over 60% in size
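Luminescence read-out: rising ELG1-luciferase signal, reflecting elevated ELG1 protein under genetic stress, flags genotoxic compounds. Cells were treated for 16 hr at 37 °C before ONE-Glo detection.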
Rab9 prom act: Rab9 promoter activation | Huh7 Rab9 promoter-luciferase reporter, luminescence, 24 h | Potency, µM (highest dose often 9.22 µM), for inactives: at the highest dose activation, negative = inhibition, actives largely listed as activators | 2.8% of 320,000 active; note: % of control where 0% means no effect; nearly all actives have a fitted effect of over 60% in size
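Stable Rab9-luc Huh7, 1500 cells/well, 2 h settle; cmpd in DMSO, 24 h, 37 °C/5% CO2; luciferase reagent 10 min RT; luminescence.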
ELG1 DNA repair: ELG1-dependent DNA repair inhibition; HEK293T ELG1-luciferase reporter, luminescence, 16 h; DNA damage induced by 5-fluorouridine; Potency, µM (titrated, usually from 46.1 µM), inactives show at the top dose activity change, negative = inhibition, usual class: inhibitors; 2.3% of 330,000 active; note: % is set by controls: 0 for no effect and ±100 for the full control effect; nearly all actives have a fitted effect of over 55% in size
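Luminescence from the luciferase reporter, measured 30 min after ONE-Glo reagent at room temperature, was the read-out. Beforehand, 2,000 cells per well were exposed for 16 hr at 37 °C to 5-fluorouridine together with compound or vehicle.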
Starred values were filed as active, the others as inactive; ? = inconclusive; . = no result shown; [ ] = dose if it differs, or a comment. An excerpt weighted towards active compounds, which were near 9.4% of everything screened. Calls come from the whole dose curve; as a rule, active = well fitted curve in the direction sought with a large enough effect; inconclusive = small, poorly fitted or top-dose-only effect, or another doubt; inactive = no such curve, though single readings can be large; an effect the other way counts as inactive or inconclusive. Potency is the fitted concentration of half-maximal effect.

SMILES | SMN2 splice enh | FLuc modulator | NPC1 promoter act | ELG1 genotoxic | Rab9 prom act | ELG1 DNA repair
CCN(CCCNC(=O)CN1N=C(c2ccc(OC)cc2)CCC1=O)c1cccc(C)c1 | . | -7% | . | . | . | .
CCc1ccc2nc(NC(=O)c3ccc(N4C(=O)CCC4=O)cc3)sc2c1 | . | 8.5µM* | 23% | 8% | 24% | ?
COc1cc(CN2CC(=O)N(c3ccc(C)c(C)c3)C2=S)cc(OC)c1OC | -18% | -1% | -1% | 0% | -4% | ?
Brc1cc(Br)c2nc(-c3cccs3)ccc2c1 | 11µM* | 9.5µM* | 1% | 11µM* | ? | ?
Cc1ccc(C(=O)N/N=C\c2ccc3c(c2)OCO3)cn1 | . | 17µM* | 1% | 6% | 3% | 20%
CC(C)C(=O)NNc1nc2ccccc2s1 | ? | ? | ? | 18µM* | ? | ?
Cc1c(C(N)=O)sc2nc(-c3ccccc3)cn12 | 30% | 19µM* | ? | ? | ? | ?
CCc1cccc(-n2c(=O)c3cccnc3n2CC(=O)Nc2c(C)cc(C)cc2C)c1 | . | -2% | . | . | . | .
COc1ccc(OCc2cc(-c3ccc(Cl)cc3)no2)cc1 | 1% | -14% | -1% | 3% | -5% | -1%
Nc1ccccc1-c1nnc(-c2ccc(-c3ccccc3)cc2)o1 | ? | 3µM* | 4µM* | 2.6µM* | 3.2µM* | ?
COc1ccccc1-n1cnc2cc(NCc3ccccn3)ccc21 | 11% | 15µM* | -3% | 10% | 16% | ?
CCN(CC(=O)Nc1ccc2c(c1)OCCO2)C(=O)/C=C/c1cccc(C(F)(F)F)c1 | . | . | . | -3% | . | -7%
O=C(Nc1cccc(Cl)c1)Nc1ccc(Br)cc1F | -16% | -20% | 3% | -1% | 1% | 14%
COc1cc(C(=O)N/N=C(\C)c2ccc3c(c2)OCO3)cc(OC)c1OC | -12% | 4% | -29% | 14% | -25% | -22%
COc1ccc2c(c1)C(=NN)c1cc(OC)ccc1-2 | -10% | 11µM* | 29% | 4% | ? | 23%
Cc1ccc(C(=O)COC(=O)c2ccco2)cc1C | . | 1.5µM* | 1% | 23µM* | 13% | ?
Cc1ccc(NC(=O)N2CCCCCC2)cc1C | . | 17µM* | 4.5µM* | ? | 3.2µM* | ?
COc1cccc(N2CCN(C(=O)c3ccc(C)c(NC(=O)c4nsc5ccccc45)c3)CC2)c1 | . | -2% | . | . | . | .
COc1cccc(CN(C)C(=O)c2ccc(N3CCCC3)c([N+](=O)[O-])c2)c1 | . | 5% | 0% | -7% | 0% | 0%
O=C(NC1=NCCS1)c1ccc(-c2ccc(Cl)cc2)o1 | 13µM* | 1.9µM* | 2µM* | 2.1µM* | 2µM* | ?
COc1cccc(N2CCN(c3ncnc4c3[nH]c3ccccc34)CC2C)c1 (centres undefined) | -123% | -5% | -2% | -11% | -24% | 4.6µM*
CCOC(=O)c1c(C)[nH]c(N=Nc2ccccc2C)c1C | 19% | 15µM* | 28% | 23µM* | ? | ?
Cc1cccc(N(C)C(=O)CN(C)S(=O)(=O)c2ccc3[nH]c4c(c3c2)CCCC4)c1 | . | -19% | . | . | . | .
Cc1ccc(N2CC3=C(C2=O)C(c2ccc(Br)cc2)NC(=O)N3C)cc1 (centres undefined) | 9% | 2% | . | . | . | .
CCOC(=O)/C=C/COc1ccccc1[N+](=O)[O-] | 24% | 15µM* | 15% | 22% | ? | ?
C/C(=N\NC(=O)c1cccc(Cl)c1)c1cccc(NC(=O)c2ccco2)c1 | 8% | 19µM* | -4% | -3% | 0% | ?
